From PubChem BioAssay (NCI) come the findings set out here.

About 83,000 compounds went through this panel and 20% of them were active in at least one assay; those are over-represented in the sample as a whole.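 Activity criterion: percent growth below 10, measured after cells in 96-well plates were exposed to a single compound concentration for 48 hours.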 Values without a mark were called inactive. Calls of active or inactive are those of the source.

Some test systems named below: NCI-H23 lung; NCI-H226 lung; NCI-H322M lung; HOP-62 NSCLC; NCI-H460 lung; HOP-92 NSCLC; NCI-H522 lung; A549/ATCC NSCLC; 786-0 renal; COLO 205 colon; DU-145 prostate; K-562 leukemia; MALME-3M melanoma; MDA-MB-231 breast; RXF 393 renal; SF-268 CNS; SF-295 CNS; SF-539 CNS; UACC-257 melanoma; M14 melanoma.
What all share (assay): NCI-60 one-dose screen, 48 h (100 = growth as untreated, 0 = no growth, -100 = all killed)
Common to all, as to conditions: 10 µM unless noted

With `CC/C(=C(/c1ccc(Cl)cc1)c1ccc(OCCN2CCCCC2)cc1)c1ccc(Cl)cc1`, the growth in the assay on NCI-H23 lung is 61.9%; in the assay with NCI-H226 lung it was 84.5%; in the assay with NCI-H322M lung, 93.1%; in the assay with HOP-62 NSCLC it was 86.8%; in the assay on NCI-H460 lung, 79.7%; in the assay on HOP-92 NSCLC it was 85.2%. Further, the growth in the assay with NCI-H522 lung was 65.3%; in the assay with A549/ATCC NSCLC it was 73%; in the assay on 786-0 renal, 76.7%; in the assay on COLO 205 colon, 70.4%; in the assay with DU-145 prostate, 89.8%; in the assay on K-562 leukemia, 26.2%. Moreover, the growth in the assay with MALME-3M melanoma is 82.9%; in the assay on MDA-MB-231 breast it was 94.3%; with RXF 393 renal, 96.6%; in the assay on SF-268 CNS, 88%; with SF-295 CNS it was 60.6%; in the assay on SF-539 CNS, 87.8%. For the same compound, the growth in the assay with UACC-257 melanoma was 78.3%; in the assay on M14 melanoma it was 76.6%.

Take `COc1ccc(-c2cc3c(C)nc(N)nc3n(C3CCC(OCCO)CC3)c2=O)cn1` (stereo not given): the growth was 15% in the assay on NCI-H23 lung; -0.55% (active) in the assay with NCI-H226 lung; -36.4% (active) in the assay on NCI-H322M lung; -21.9% (active) in the assay on HOP-62 NSCLC; 6.78% (active) with NCI-H460 lung; -32.2% (active) in the assay with HOP-92 NSCLC. For the same compound, the growth with NCI-H522 lung is -1.92% (active); with A549/ATCC NSCLC, -38.4% (active); with 786-0 renal, -24.1% (active); in the assay on COLO 205 colon, -61.1% (active); in the assay with DU-145 prostate, 7.64% (active); in the assay with K-562 leukemia, 24%. In addition, the growth with MALME-3M melanoma was -34% (active); in the assay on MDA-MB-231 breast it was 5.08% (active); with RXF 393 renal, -50.9% (active); in the assay on SF-268 CNS, 4.36% (active); with SF-295 CNS, -57.7% (active); with SF-539 CNS, -62.4% (active). Further, the growth with UACC-257 melanoma was -35.9% (active); in the assay with M14 melanoma it was 0.206% (active).

Turning to `CCn1c(-c2nonc2N)nc2c(C#CC(C)(C)O)ncc(OC[C@H]3CCCNC3)c21`, the growth in the assay on NCI-H23 lung was 78.7%; in the assay on NCI-H226 lung, 113%; in the assay with NCI-H322M lung, 75.2%; in the assay on HOP-62 NSCLC, 73%; in the assay on NCI-H460 lung it was 56.6%; in the assay with HOP-92 NSCLC, 178%. In addition, the growth was 12.7% with NCI-H522 lung; 87.8% in the assay with A549/ATCC NSCLC; 26.7% in the assay on 786-0 renal; 38.2% with COLO 205 colon; 64.4% in the assay on DU-145 prostate; 38.8% in the assay with K-562 leukemia. Further, the growth in the assay on MALME-3M melanoma is 84.2%; in the assay with MDA-MB-231 breast, 84.2%; in the assay with RXF 393 renal, 5.93% (active); in the assay on SF-268 CNS, 81%; in the assay with SF-295 CNS, 41.4%; in the assay on SF-539 CNS, 27.1%. Also, the growth with UACC-257 melanoma was 130%; in the assay with M14 melanoma, 71%.

Turning to `CCN(CC)CCNC(=O)c1c(C)[nH]c(/C=C2\C(=O)Nc3ccc(F)cc32)c1C`, the growth was 21.4% in the assay on NCI-H23 lung; 51.1% in the assay on NCI-H226 lung; 31.4% in the assay on NCI-H322M lung; 26% in the assay on HOP-62 NSCLC; 1.9% (active) with NCI-H460 lung; 30.3% in the assay with HOP-92 NSCLC. Further, the growth was -46% (active) in the assay on NCI-H522 lung; 0.0489% (active) with A549/ATCC NSCLC; -63.8% (active) with 786-0 renal; -80.3% (active) with COLO 205 colon; 33.2% in the assay with DU-145 prostate; -22.3% (active) with K-562 leukemia. Further, the growth with MALME-3M melanoma was -82.6% (active); with MDA-MB-231 breast, 0.117% (active); with RXF 393 renal, -71.4% (active); in the assay on SF-268 CNS, 39.6%; with SF-295 CNS it was 67.3%; in the assay with SF-539 CNS, -88.8% (active). Besides, the results for the growth in the assay with UACC-257 melanoma and with M14 melanoma were -40.4% (active) and -77% (active), respectively.

With `COC(=O)[C@@H](NC(=O)[C@@H](OC)[C@@H]1Cc2cc3cc(OC4CC(OC5CC(O)C(O)C(C)O5)C(O)C(C)O4)c(C)c(O)c3c(O)c2C(=O)[C@H]1OC1CC(OC2CC(OC3CC(C)(O)C(O)C(C)O3)C(O)C(C)O2)C(O)C(C)O1)C(C)C` (stereo not given in full), the growth with NCI-H23 lung is -6.89% (active); in the assay on NCI-H226 lung it was -23.4% (active); in the assay with NCI-H322M lung, 24.8%; with HOP-62 NSCLC it was 6.44% (active); in the assay with NCI-H460 lung, -6.19% (active); in the assay on HOP-92 NSCLC it was -18.9% (active). Further, the growth with NCI-H522 lung was -20% (active); with A549/ATCC NSCLC, 7.37% (active); with 786-0 renal, -21.2% (active); with COLO 205 colon, 13.8%; in the assay with DU-145 prostate, 7.21% (active); in the assay on K-562 leukemia, 5.81% (active). In addition, the growth in the assay on MALME-3M melanoma was -12.3% (active); in the assay on MDA-MB-231 breast, 10.9%; with RXF 393 renal it was -68% (active); with SF-268 CNS, 6.33% (active); in the assay with SF-295 CNS, -32.5% (active); in the assay with SF-539 CNS, -22.4% (active). The results for the growth in the assay with UACC-257 melanoma and in the assay on M14 melanoma were 3.21% (active) and 5.18% (active), respectively.

On to `COc1ccc2c(OCc3nnc4ccc(-c5ccccc5)nn34)ccnc2c1`, for which the growth in the assay with NCI-H23 lung is 70.2% [2.5 µM]; in the assay on NCI-H226 lung it was 84.7% [2.5 µM]; in the assay with NCI-H322M lung, 92% [2.5 µM]; with HOP-62 NSCLC it was 77.5% [2.5 µM]; in the assay on NCI-H460 lung, 110% [2.5 µM]; in the assay with HOP-92 NSCLC it was 98.7% [2.5 µM]. For the same compound, the growth in the assay on NCI-H522 lung was 85.8% [2.5 µM]; in the assay on A549/ATCC NSCLC it was 94.1% [2.5 µM]; with 786-0 renal, 93.7% [2.5 µM]; with COLO 205 colon, 95.3% [2.5 µM]; in the assay on DU-145 prostate it was 109% [2.5 µM]; in the assay with K-562 leukemia, 93.1% [2.5 µM]. Further, the growth with MALME-3M melanoma is 97.8% [2.5 µM]; in the assay with MDA-MB-231 breast, 106% [2.5 µM]; with RXF 393 renal it was -13.9% [2.5 µM] (active); in the assay on SF-268 CNS, 109% [2.5 µM]; in the assay with SF-295 CNS, 63.4% [2.5 µM]; in the assay with SF-539 CNS it was 95.1% [2.5 µM]. The growth in the assay on UACC-257 melanoma was 120% [2.5 µM]; with M14 melanoma it was 104% [2.5 µM].

On to `C[C@@H](Nc1cc(F)cc(F)c1)c1cc(C(=O)N(C)C)cc2c(=O)cc(N3CCOCC3)oc12`, for which the growth in the assay with NCI-H23 lung is 76.6%; in the assay on NCI-H226 lung, 83.7%; in the assay with NCI-H322M lung, 31.5%; in the assay on HOP-62 NSCLC it was 59.3%; in the assay with NCI-H460 lung it was 43.1%; in the assay on HOP-92 NSCLC, 27.3%. Further, the growth was 59.7% in the assay with NCI-H522 lung; 34.9% in the assay on A549/ATCC NSCLC; 12.7% with 786-0 renal; 46.6% in the assay on COLO 205 colon; 68.2% with DU-145 prostate; 87.6% with K-562 leukemia. Also, the growth is 68.9% with MALME-3M melanoma; 82.4% in the assay on MDA-MB-231 breast; -16.4% (active) in the assay with RXF 393 renal; 56.8% with SF-268 CNS; 14.8% with SF-295 CNS; 24.1% in the assay on SF-539 CNS. For the same compound, the growth was 35.2% in the assay on UACC-257 melanoma and 69.2% in the assay on M14 melanoma.

Consider `CNS(=O)(=O)Nc1nccc(Cc2c(C)c3ccc(Oc4ncccn4)cc3oc2=O)c1F`, for which the growth in the assay on NCI-H23 lung is 24.1%; in the assay with NCI-H226 lung, 58%; in the assay with NCI-H322M lung it was 33.3%; in the assay with HOP-62 NSCLC it was 42.8%; with NCI-H460 lung it was 61.3%; in the assay with HOP-92 NSCLC, -4.71% (active). Besides, the growth in the assay on NCI-H522 lung was 52%; in the assay with A549/ATCC NSCLC, 38.3%; in the assay with 786-0 renal, 68%; with COLO 205 colon it was 8.97% (active); in the assay on DU-145 prostate, 61.3%; in the assay on K-562 leukemia, 26.2%. Further, the growth in the assay with MALME-3M melanoma is 4.1% (active); in the assay on MDA-MB-231 breast it was 41%; in the assay on RXF 393 renal, 44.9%; in the assay with SF-268 CNS, 78%; with SF-295 CNS it was 70.6%; in the assay on SF-539 CNS, 68%. Moreover, the growth in the assay on UACC-257 melanoma is -5.41% (active); in the assay on M14 melanoma, 13.3%.
